97 molecules from ChEMBL document CHEMBL4888484, “Replenishing the malaria drug discovery pipeline: Screening and hit evaluation of the MMV Hit Generation Library 1 (HGL1) against asexual blood stage Plasmodium falciparum ,using a nano luciferase reporter read-out” (2022) can be followed below.

Structures are written as SMILES. In all, about 4,800 compounds went through this assay and about 410 (8.5%) showed an effect of 50% or more. Only a selection was taken, and strong results are over-represented in it overall.

The term % Inhibition denotes the drop in the measured response relative to a control, in per cent.

For the test, the system named is Plasmodium falciparum. In words: Confirmatory screen in NF54 pLDH assay, in single point, at 2uM, 72h. The following applies: timepoint 72 hour. In kind it is functional, Erythrocyte.
As to `CC[C@@H](Cc1ccccc1Br)C(=O)NCCC(N)=O`, the “% Inhibition” value is recorded as -6%.
The result for `Cc1ccc(S(=O)(=O)N(CC(=O)N[C@@H](C)c2ccccc2)c2cccc(Br)c2)cc1` reads 11%.
The result for `COc1ccc(OC)c(NC(=O)CN2CCc3[nH]c4ccc(F)cc4c(=O)c3C2)c1` reads 83%.
The figure for `O=C(NCC1CC1)c1cn[nH]c1-c1ccccc1` is 1%.
Turning to `C[C@H](NC(c1ccccc1)c1ccccc1)c1nnc(-c2cccs2)o1`, the “% Inhibition” value is listed as 7%.
The figure for `COCc1nsc(N2CCC(c3c(F)cccc3F)CC2)n1` is 7%; for `N#Cc1nccnc1NCCCCN1C(=O)c2ccccc2C1=O` it is -14%; for `Cc1ccc(-c2c[n+](-c3ccc(OC(F)F)cc3)c3n2CCCCC3)cc1` it is 60%.
The figure for `COc1cccc(-c2cc3c(N4CCC(C(=O)NC[C@H]5CCCO5)CC4)nccn3n2)c1` is 5%.
The figure for `CC1(C)Oc2ccc(NC(=O)COc3ccccc3)cc2NC1=O` is 12%; for `O=C(Nc1[nH]c(=O)ncc1F)c1coc(-c2ccccc2)n1` it is 71%.
In the case of `Fc1cnc(OC2Cc3ccccc3C2)nc1`, the “% Inhibition” value was 57%.
The figure for `COc1ccc(NC(=O)[C@@H]2COCC(=O)N2Cc2ccc(C)cc2)cc1` is 7%.
The figure for `COc1ccccc1C(=O)N(Cc1cccs1)c1ccc(C)c(Cl)c1` is 1%; for `N#Cc1cccc(-c2c[nH]c(CNc3nc4cc(C(F)(F)F)ccc4s3)n2)c1` it is 7%.
For `CCOc1ccc(-c2cc3c(=O)n(CCC(=O)N4CCCC4)ccn3n2)cc1`, the “% Inhibition” value was 7%.
The result for `COc1ccc(C(=O)C[n+]2cc(-c3ccc(OC)cc3)n3c2CCCC3)cc1` reads 65%; that for `O=C(C[C@H]1CCN(S(=O)(=O)c2ccc(F)cc2F)C1)NCc1ccccc1`, 10%; that for `c1cn2cnnc2c(N(CC2CC2)CC2CC2)n1`, -5%.
Take `CCN1c2cc(C(=O)NCc3ccccc3)ccc2C(=O)N2CCCC[C@H]21`: the “% Inhibition” value came out at 7%.
In the case of `C[n+]1ccccc1/C=C/c1c[nH]c2ccccc12`, the “% Inhibition” value came out at 81%.
In the case of `CC(C(=O)Nc1nccs1)N1CCCC(c2ccn[nH]2)C1` (configuration not stated), the “% Inhibition” value is on record as 45%.
The result for `Cc1cc(C)cc(CN2CCCN(c3ccc(C)cc3NC(=O)Cc3ccc(F)cc3)C2=O)c1` reads 13%; that for `COc1ccc(CCN[C@@H]2c3ccccc3C(=O)N2C2CCCCC2)cc1OC`, 10%.
The figure for `COc1cccc(NC(=O)Cn2c(=O)n(C)c(=O)c3sc(N4CCCC4)nc32)c1` is 1%; for `O=C(NCCN1CCCC1)c1ccc2c(c1)OCCO2` it is -7%; for `Cc1nn(C)c(NC(=O)CCc2c[nH]cn2)c1C` it is -7%.
The result for `CCOC(=O)C1CCN(C(=O)c2nc(-c3ccc(N4CCCC4)nc3)no2)CC1` reads 12%.
`O=C(Nc1ccc(Cn2ccnc2)cc1)c1cc2ccccc2cc1OC(F)F`: the “% Inhibition” value is given as -12%.
The figure for `CNc1nc(N2C[C@H](C)[C@@](O)(C3CC3)C2)nc2c1CCC2` is 1%; for `O=C1CCC(Nc2ccc(Br)cn2)C(C2CC2)N1` (configuration not stated) it is 15%.
The result for `Cc1cc(C)n(-c2ccc(N3CC4CCC3C4)nc2)n1` (configuration not stated) reads -2%; that for `O=C(Nc1ccccc1)C(=O)Nc1ccc2ncc(Cl)n2c1`, 7%; that for `CCOc1cc(CNCCN2CCOCC2)cc(Cl)c1OCc1ccccc1`, 9%.
The result for `O=S(=O)(c1ccc(Cl)cc1)n1ccc(C2CC2)n1` reads 4%; that for `Cc1cc(C)c(C(=O)Cn2nc3ccc(-c4ccc(Cl)cc4)nn3c2=O)c(C)c1`, 10%; that for `Cc1[nH]ccc1C(=O)N1CC[C@]2(CCN(C(=O)OC(C)(C)C)C2)C1`, 13%.
Take `CCc1ccc(-n2c(=O)[nH]c3nc(N4CCN(c5ccccc5F)CC4)ncc3c2=O)cc1`: the “% Inhibition” value was -25%.
The figure for `Cc1noc(Cl)c1CC(=O)N1CCCC(C)(C)CC1` is 20%.
`O=C(C1CC1c1ccccc1)N(c1ccc(F)cn1)C1CCOCC1` (configuration not stated): the “% Inhibition” value is 7%.
On to `O=C1CCc2cc(N[C@@H](C(=O)N3CCCC3)c3ccccc3)ccc2N1`, for which the “% Inhibition” value was 5%.
The result for `NC(=O)[C@H]1CCCN(c2ccnc(C(=O)NCc3ccccc3)c2)C1` reads 4%.
`O=C(N[C@@H](N1CCCCC1)C(Cl)(Cl)Cl)c1ccc(Cl)cc1`: the “% Inhibition” value came to 0%.
The result for `c1coc([C@H](CNC2CCCC2)N2CCCC2)c1` reads -12%; that for `CS(=O)(=O)Nc1ccc(OC(=O)C2C3CCCCC32)cc1` (configuration not stated), 11%; that for `CCOc1cc([C@H]2Nc3ccccc3C(=O)N2c2ccccc2)ccc1OCc1ccc(F)cc1`, -4%.
The result for `O=C1CCCc2nc3[nH]n(-c4ccccc4)c(=O)c3cc21` reads 13%.
Turning to `O=C(NCc1cccc(F)c1)[C@H]1CCCN(c2nc3ccccc3n(Cc3ccccc3)c2=O)C1`, the “% Inhibition” value was 5%.
The figure for `Cn1c(-c2ccc(Cl)c(Cl)c2)c[n+](CC(=O)c2ccc(F)cc2)c1N` is -12%.
`COc1cccc(CC(=O)N2CCc3nc(N4CCC(C)CC4)nc(Oc4ccccc4OC)c3C2)c1`: the “% Inhibition” value was determined as 61%.
The result for `COc1ccc(C(C)(C)C(=O)N(C)Cc2cn(C)nc2C(C)C)cc1` reads 13%; that for `Cn1n[n+](CC(=O)Nc2ccccc2Cl)c2ccccc21`, 3%; that for `O=C(Nc1ccc(N2CCOCC2)cc1)Nc1ccc(F)cc1F`, 7%.
The result for `Cn1cncc1CC(=O)Nc1ccnc(NC(=O)OC(C)(C)C)c1` reads 100%; that for `CNC(=O)c1cc(Br)cnc1NC`, 10%.
The figure for `COc1ccccc1-n1c(=O)[nH]c2nc(N3CCN(c4ccccn4)CC3)ncc2c1=O` is 3%; for `CCOc1cc(Cl)c(Cl)c(C#N)c1OC(C)=O` it is 6%.
In the case of `CCN1C(=O)c2ccccc2N2C(=O)CC[C@@]12C(=O)Nc1cccc(OC)c1`, the “% Inhibition” value is listed as 96%.
The figure for `Cc1cc2ncc(-n3cncn3)c(-c3ccccc3)n2n1` is 8%.
The figure for `CCn1nc(-n2cnnc2)c(NS(=O)(=O)c2ccc(Br)cc2C)c1C` is 12%; for `Cc1cccc2[nH]cc(CCNC(=O)N3CCC4CCC(C3)N4C)c12` (configuration not stated) it is 11%; for `C#CCNC(=O)[C@H](C#N)c1nc(C)c(C)s1` it is 10%.
The figure for `Nc1cc(F)c(Br)cc1Cl` is 7%; for `O=C(Cn1nc(C2CC2)nc1C1CC1)N1CCOCC1` it is 11%.
With `Nc1nc(N2CCN(c3ccc(F)c(Cl)c3)CC2)cc([C@H]2C[C@@H](N)C2)n1`, the “% Inhibition” value was 34%.
The figure for `C=CCOc1cc(C(=O)N2CCCCC2)cc2occc12` is 11%; for `Oc1ccc2cc(CN3CCC[C@H](CN4CCCC4)C3)ccc2c1` it is 97%.
For the molecule `CCOc1ccc2ccccc2c1C(=O)Nc1cc(C)nn1-c1nc2c(c(=O)[nH]1)CCC2`, the “% Inhibition” value came out at 91%.
The figure for `COc1cc(C=C(C(=O)Nc2ccccc2F)C(=O)Nc2ccccc2F)ccc1OCC(=O)Nc1cccc(C(F)(F)F)c1` is -18%; for `Cc1cccc(Oc2cc(N)cc(Oc3cccc(C)c3)c2)c1` it is 8%.
`COc1ccc2c(/C=C/c3cc[n+](C)cc3)cn(Cc3ccccc3)c2c1`: the “% Inhibition” value is reported as 62%.
The figure for `Cc1cc(C(=O)N[C@H]2CCS(=O)(=O)C2)nc(N(C)C)n1` is 2%; for `COc1cccc(S(=O)(=O)N2CCC(OCCOCc3ccccc3)CC2)c1` it is 10%; for `CCOC(=O)c1cc(NC(=O)C(C)(C)NC(=O)OC(C)(C)C)c(F)cc1C` it is 8%.
The result for `Cc1cnc([C@H](C)NC(=O)c2conc2C(C)(C)N)s1` reads 9%.
The figure for `COc1ccccc1CNCCNC(=O)c1ccncc1` is 9%.
On to `CN1CCC[C@H](C(=O)Nc2nc(C3CC3)cs2)C1`, for which the “% Inhibition” value was -2%.
The figure for `O=c1c2cc(F)c(F)cc2ncn1C[C@@H](O)CC1CCCC1` is 9%.
The result for `COc1cc(C(=O)NC2CCCCC2)cc2occc12` reads 0%; that for `Cc1cc(N(C)CCC2CC2)nc([C@H](C)N(C)CCC2CC2)n1`, 61%; that for `CCN(CC)C(=O)c1cc(C)n(-c2ccc3c(c2)OCCO3)c1C`, -3%.
`Cc1ncsc1[C@@H]1CC(=O)Nc2nc(N3CCC(C)CC3)nc(O)c21`: the “% Inhibition” value is given as -19%.
The figure for `COc1cccc(C(=O)C[n+]2cc(-c3ccc(Br)cc3)n(C)c2N)c1` is 4%.
The result for `CNC[C@H]1CCCN1C(=O)c1ccc(-c2noc(C(F)(F)F)n2)cc1` reads 12%; that for `COc1ccc(Cl)cc1NC(=O)Cc1c(C)nc2nc(-c3ccccc3C)nn2c1C`, 6%.
The figure for `Cc1nn(C(C)(C)C)c2nc(C3CC3)cc(C(=O)N(C)c3ccccc3)c12` is 87%.
Consider `CN(C)c1ccc(-c2nc(C(F)(F)F)cc(C(F)(F)C(F)(F)F)n2)cc1`, for which the “% Inhibition” value was 5%.
With `COc1ccc(N2CCN(c3nc(-c4ccccc4)cs3)CC2)cc1`, the “% Inhibition” value stood at 0%.
The figure for `CCC(C(=O)Nc1cc(C)on1)(C(F)(F)F)C(F)(F)F` is 9%.
The figure for `CCc1ccc(/C=C/c2c[nH]c3ccccc23)[n+](CC)c1` is 88%.
The figure for `Cc1nc(-c2ccccc2)cc2nn(CC(=O)NC3CCCCC3)c(=O)n12` is -8%.
`Cc1cncn1C1CCN(C(=O)C2(Cc3ccccc3)CC3CCC2C3)CC1` (configuration not stated): the “% Inhibition” value is recorded as -1%.
Turning to `Nc1c(-c2nc3ccccc3[nH]2)c2nc3ccccc3nc2n1Cc1ccccc1F`, the “% Inhibition” value came to 62%.
The result for `O=C(Nc1ncc(Cc2ccc(Cl)c(C(F)(F)F)c2)s1)c1ccc2nnsc2c1` reads 10%; that for `Cc1ccc(N2CCN(S(=O)(=O)c3ccccc3)[C@@H](C)C2=O)cc1F`, -11%; that for `COc1ccc(-c2nccn3cc(C(=O)NCCc4ccncc4)nc23)cc1`, 5%.
The figure for `COc1cccc(S(=O)(=O)N2CCC(OCCOc3ccccc3)CC2)c1` is 7%.
